# Source: PubChem BioAssay (Tox21)
# Values joined by “and” are separate entries in the source; they are usually repeats but may differ in a detail not shown here. Equal entries are not always repeated. Unmarked numbers belong to inactive results. Results filed as inconclusive are left out. Where a call stands in place of a potency, no number is given. Active and inactive are the calls of the source. Unless noted, calls follow the shape of the dose curve; as a rule, active = well fitted curve in the direction sought with a large enough effect in the repeat runs; inconclusive = weak or mixed curves; inactive = no such curve, though single readings can be large; an effect the other way counts as inactive or inconclusive.
# Experiments:
# [1] = qHTS assay to identify small molecule agonists of H2AX (AID 1224845; active = well fitted activation curve with a large enough effect in the signal ratio in the repeat runs, not every such curve was filed as active; the % refers to the signal ratio; also: potency is read from the fitted curve at half-maximal effect)
# How it was run: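 Phospho-H2AX Ser139 measured by HTRF (ex 320 nm; em 665 and 620 nm) after 24 hr antibody incubation. Compounds, 15 concentrations, 0.76% DMSO, were applied to CHO-K1 cells for 3hr at 37C before lysis.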
# [2] = qHTS assay to identify small molecule agonists of the hypoxia (HIF-1) signaling pathway (AID 1224846; active = well fitted activation curve with a large enough effect in the signal ratio in the repeat runs, not every such curve was filed as active; the % refers to the signal ratio)
# How it was run: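 Reporter induction in HRE-bla ME-180 cells is taken as agonism: cells sit 5 hrs after plating, receive compounds or DMSO only, incubate 17 hrs at 37C under 5% CO2, and are loaded with CCF4-AM for beta-lactamase FRET measurement.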
# [3] = qHTS assay to identify small molecule agonists of H2AX - cell viability counter screen (AID 1224847; calls by dose curve; also: nearly all actives have a fitted effect of over 30% in size; also: potency is read from the fitted curve at half-maximal effect)
# How it was run: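 Counter-screen for viability: CellTiter-Glo ATP luminescence read after 3 h compound treatment (15-point titration, 0.76% DMSO final) of CHO-K1 cells at 37C, with 30 min room-temperature reagent incubation.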
# [4] = qHTS RealTime-Glo MT Cell Viability Assay in HepG2 cells - 24 hour (AID 1224867); also: nearly all actives have a fitted effect of over 50% in size; also: potency is read from the fitted curve at half-maximal effect
# How it was run: (§1)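 Cell number in HepG2 cultures estimated from NanoLuc luminescence generated by metabolic reduction of a prosubstrate by living cells. The homogeneous, nonlytic format allowed repeated reads at 0, 8, 16, 24, 32 and 40 h of compound exposure.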
# [5] = qHTS RealTime-Glo MT Cell Viability Assay in HepG2 cells - 40 hour (AID 1224870); also: nearly all actives have a fitted effect of over 50% in size; also: potency is read from the fitted curve at half-maximal effect
# How it was run: (§2)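 Real-time viability: cells seeded at 600 per well together with NanoLuc and cell-permeant prosubstrate, compounds added after 5 h incubation. Luminescence tracked at 0, 8, 16, 24, 32 and 40 h of exposure.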
# [6] = A CellTox Green Cytotoxicity Assay to monitor cytotoxicity in HEK293 cells - 40 hour (AID 1224871); also: nearly all actives have a fitted effect of over 45% in size
# How it was run: (§3)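 Tox21 screen in HEK293: membrane-impermeant cyanine dye fluoresces on binding dead-cell DNA; compound pinned 5 h post-seeding, plates held at 37 C, signal read repeatedly through 40 h.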
# [7] = qHTS RealTime-Glo MT Cell Viability Assay in HEK293 cells - 16 hour (AID 1224872); also: nearly all actives have a fitted effect of over 50% in size; also: potency is read from the fitted curve at half-maximal effect
# How it was run: (§4)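 Homogeneous bioluminescent viability format in HEK293 cells (600 cells/well). Following 5 h at 37 C/5% CO2, 23 nL compound was pintooled; the signal was measured repeatedly during 40 h incubation.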
# [8] = qHTS RealTime-Glo MT Cell Viability Assay in HepG2 cells - 8 hour (AID 1224873); also: nearly all actives have a fitted effect of over 55% in size; also: potency is read from the fitted curve at half-maximal effect
# How it was run: as §2
# [9] = qHTS RealTime-Glo MT Cell Viability Assay in HEK293 cells - 40 hour (AID 1224874); conditions: RealTime-Glo luminescence; max response: hits give low values; also: nearly all actives have a fitted effect of over 50% in size; also: potency is read from the fitted curve at half-maximal effect
# How it was run: (§5)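 HEK293 + NanoLuc + prosubstrate, 600 cells/well; 5 h, 37 C/5% CO2; compound 23 nL in DMSO by pintool; 37 C; luminescence read at 0, 8, 16, 24, 32 and 40 h time points.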
# [10] = A CellTox Green Cytotoxicity Assay to monitor cytotoxicity in HEK293 cells - 24 hour (AID 1224875); also: nearly all actives have a fitted effect of over 45% in size
# How it was run: as §3
# [11] = A CellTox Green Cytotoxicity Assay to monitor cytotoxicity in HepG2 cells - 16 hour (AID 1224876); also: nearly all actives have a fitted effect of over 45% in size; also: potency is read from the fitted curve at half-maximal effect
# How it was run: (§6)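 Measurements at 0, 8, 16, 24, 32 and 40 h of treatment captured CellTox Green fluorescence in HepG2 cells that had been co-plated with reagent and preincubated 5 h at 37 C/5% CO2.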
# [12] = qHTS RealTime-Glo MT Cell Viability Assay in HepG2 cells - 32 hour (AID 1224877); also: nearly all actives have a fitted effect of over 55% in size; also: potency is read from the fitted curve at half-maximal effect
# How it was run: as §1
# [13] = A CellTox Green Cytotoxicity Assay to monitor cytotoxicity in HepG2 cells - 24 hour (AID 1224878); also: nearly all actives have a fitted effect of over 45% in size; also: potency is read from the fitted curve at half-maximal effect
# How it was run: as §6
# [14] = A CellTox Green Cytotoxicity Assay to monitor cytotoxicity in HepG2 cells - 40 hour (AID 1224879); also: nearly all actives have a fitted effect of over 40% in size; also: potency is read from the fitted curve at half-maximal effect
# How it was run: as §6
# [15] = qHTS RealTime-Glo MT Cell Viability Assay in HEK293 cells - 0 hour (AID 1224880)
# How it was run: as §5
# [16] = A CellTox Green Cytotoxicity Assay to monitor cytotoxicity in HEK293 cells - 32 hour (AID 1224881); also: nearly all actives have a fitted effect of over 40% in size
# How it was run: as §3
# [17] = A CellTox Green Cytotoxicity Assay to monitor cytotoxicity in HEK293 cells - 0 hour (AID 1224869); also: nearly all actives have a fitted effect of over 50% in size
# How it was run: as §3
# [18] = qHTS assay to identify small molecule antagonists of the estrogen related receptor (ERR) signaling pathway from Tox21 library (AID 1224848); also: nearly all actives have a fitted effect of over 50% in size; also: potency is read from the fitted curve at half-maximal effect
# How it was run: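 Luciferase luminescence (ONE-Glo, 30 min room temperature) was the read-out. Cells of the NTP-supplied ERR line, 2,000 per well, were given 6 h at 37 C before compound addition in DMSO and 18 h exposure at 37 C.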
# [19] = qHTS assay to identify small molecule agonists of the estrogen related receptor (ERR) signaling pathway from Tox21 library (AID 1224849; calls by dose curve; also: nearly all actives have a fitted effect of over 15% in size); conditions: ERR reporter cell line, ONE-Glo luciferase, 18 h
# How it was run: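 Tox21 compounds tested for ERR agonism in an NTP reporter cell line: 18 h treatment at 37 C, then ONE-Glo luminescence.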
# [20] = qHTS RealTime-Glo MT Cell Viability Assay in HEK293 cells - 32 hour (AID 1224868); also: nearly all actives have a fitted effect of over 50% in size; also: potency is read from the fitted curve at half-maximal effect
# How it was run: as §4
compound,measurement,setting,value
NC(=O)CF,Potency,[1],inactive
same,outcome,[2],inactive
same,Potency,[3],inactive
same,Potency,[4],inactive
same,Potency,[5],inactive
same,Potency,[6],inactive
same,Potency,[7],inactive
same,Potency,[8],inactive
same,max response,[9],-4.69%
same,Potency,[10],inactive
same,Potency,[11],inactive
same,Potency,[12],inactive
same,Potency,[13],inactive
same,Potency,[14],inactive
same,outcome,[15],inactive
same,Potency,[16],inactive
C[C@H]1O[C@H](OC2[C@@H](O)[C@@H](O)C(O)[C@H](O)[C@H]2O)[C@@H](N)C[C@@H]1N=C(N)C(=O)O (some centres undefined),Potency,[1],inactive
same,outcome,[2],inactive
same,Potency,[3],inactive
same,Potency,[4],inactive
same,Potency,[17],inactive
same,Potency,[5],inactive
same,Potency,[6],inactive
same,Potency,[7],inactive
same,Potency,[8],inactive
same,max response,[9],5.07%
same,Potency,[10],inactive
same,Potency,[11],inactive
same,Potency,[12],inactive
same,Potency,[13],inactive
same,Potency,[14],inactive
same,outcome,[15],inactive
same,Potency,[16],inactive
CC(C)c1ccc(NC(=O)N(C)C)cc1,Potency,[1],inactive
same,outcome,[2],inactive
same,Potency,[18],inactive
same,"activity change, positive = activation",[19]; at 92.4 µM (top of the series),33.4% (active)
same,Potency,[4],inactive
same,Potency,[20],inactive
same,Potency,[17],inactive
same,Potency,[5],inactive
same,Potency,[6],inactive
same,Potency,[7],inactive
same,Potency,[8],inactive
same,Potency,[10],inactive
same,Potency,[11],inactive
same,Potency,[12],inactive
same,Potency,[13],inactive
same,Potency,[14],inactive
same,outcome,[15],inactive
same,Potency,[16],inactive
C[N+](C)(C)CCOC(=O)C(O)(c1ccccc1)c1ccccc1,Potency,[1],inactive
same,outcome,[2],inactive
same,Potency,[3],inactive
same,Potency,[4],inactive
same,Potency,[17],inactive
same,Potency,[5],23.9 µM (active)
same,Potency,[6],inactive
same,Potency,[7],inactive
same,Potency,[8],inactive
same,Potency,[10],inactive
same,Potency,[11],inactive
same,Potency,[13],inactive
same,Potency,[14],inactive
same,outcome,[15],inactive
same,Potency,[16],inactive
CCCC1CCCCN1 (centres undefined),Potency,[1],inactive
same,outcome,[2],inactive
same,Potency,[3],inactive
same,Potency,[4],inactive
same,Potency,[17],inactive
same,Potency,[5],inactive
same,Potency,[6],inactive
same,Potency,[7],inactive
same,Potency,[8],inactive
same,max response,[9],5.87%
same,Potency,[10],inactive
same,Potency,[11],inactive
same,Potency,[12],inactive
same,Potency,[13],inactive
same,Potency,[14],inactive
same,outcome,[15],inactive
same,Potency,[16],inactive
O=C(NC(=O)c1cc(F)c(F)cc1Cl)Nc1cc(F)ccc1N1CCC(C(=O)O)CC1,Potency,[1],inactive
same,outcome,[2],inactive
same,Potency,[3],inactive
same,Potency,[4],inactive
same,Potency,[17],inactive
same,Potency,[5],inactive
same,Potency,[6],inactive
same,Potency,[7],inactive
same,Potency,[8],inactive
same,Potency,[10],inactive
same,Potency,[11],inactive
same,Potency,[12],inactive
same,outcome,[15],inactive
same,Potency,[16],inactive
CCOC(=O)c1cncn1C(C)c1ccccc1 (centres undefined),Potency,[1],inactive
same,Potency,[3],inactive
same,Potency,[18],inactive
same,"activity change, positive = activation",[19]; at 42.5 µM (top of the series),-0.608%
same,Potency,[4],inactive
same,Potency,[20],inactive
same,Potency,[17],inactive
same,Potency,[5],inactive
same,Potency,[6],inactive
same,Potency,[7],inactive
same,Potency,[8],inactive
same,max response,[9],3.04%
same,Potency,[10],inactive
same,Potency,[11],inactive
same,Potency,[12],inactive
same,Potency,[13],inactive
same,Potency,[14],inactive
same,outcome,[15],inactive
same,Potency,[16],inactive
O=[N+]([O-])O[C@H]1CO[C@H]2[C@@H]1OC[C@H]2O[N+](=O)[O-],Potency,[1],inactive
same,Potency,[3],inactive
same,Potency,[18],inactive
same,"activity change, positive = activation",[19]; at 42.5 µM (top of the series),4.43%
same,Potency,[4],inactive
same,Potency,[20],inactive
same,Potency,[17],inactive
same,Potency,[5],inactive
same,Potency,[6],inactive
same,Potency,[7],inactive
same,Potency,[8],inactive
same,max response,[9],6.05%
same,Potency,[10],inactive
same,Potency,[11],inactive
same,Potency,[13],inactive
same,Potency,[14],inactive
same,outcome,[15],inactive
same,Potency,[16],inactive
Cc1cccc(C)c1NC1=NCCCS1,Potency,[1],inactive
same,Potency,[3],inactive
same,Potency,[18],inactive
same,"activity change, positive = activation",[19]; at 42.5 µM (top of the series),4.81%
same,Potency,[4],inactive
same,Potency,[20],inactive
same,Potency,[17],inactive
same,Potency,[5],inactive
same,Potency,[6],inactive
same,Potency,[7],inactive
same,Potency,[8],inactive
same,Potency,[10],inactive
same,Potency,[11],inactive
same,Potency,[13],inactive
same,Potency,[14],inactive
same,outcome,[15],inactive
same,Potency,[16],inactive
O=[N+]([O-])/C=C/c1ccccc1,Potency,[1],20.1 µM (active)
same,Potency,[18],22 µM (active)
same,"activity change, positive = activation",[19]; at 92.4 µM (top of the series),-76.3% and -54.1%
same,Potency,[4],44.4 µM (active) and 19.5 µM (active)
same,Potency,[20],7.03 µM (active) and 13.8 µM (active)
same,Potency,[5],19.8 µM (active) and 13.8 µM (active)
same,Potency,[7],4.98 µM (active) and 12.3 µM (active)
same,Potency,[8],49.8 µM (active)
same,Potency,[9],6.27 µM (active) and 15.5 µM (active)
same,Potency,[10],inactive
same,Potency,[11],55.8 µM (active)
same,Potency,[12],22.2 µM (active) and 17.4 µM (active)
same,Potency,[13],22.2 µM (active)
same,Potency,[14],12.5 µM (active)
same,outcome,[15],inactive
CC1(C)[C@H](C(=O)O[C@H](C#N)c2cccc(Oc3ccccc3)c2)[C@@H]1C=C(Br)Br,Potency,[1],inactive
same,Potency,[3],inactive
same,"activity change, positive = activation",[19]; at 92.4 µM (top of the series),-23.2% and -24.2%
same,Potency,[4],inactive
same,Potency,[20],inactive
same,Potency,[17],inactive
same,Potency,[5],inactive
same,Potency,[6],inactive
same,Potency,[7],inactive
same,Potency,[8],inactive
same,Potency,[10],inactive
same,Potency,[11],inactive
same,Potency,[12],inactive
same,Potency,[13],inactive
same,Potency,[14],inactive
same,outcome,[15],inactive
same,Potency,[16],inactive
CCCC[N+]1(C)[C@@H]2CC(OC(=O)[C@H](CO)c3ccccc3)C[C@H]1[C@@H]1O[C@@H]12 (some centres undefined),Potency,[1],inactive
same,Potency,[3],inactive
same,Potency,[4],inactive
same,Potency,[20],inactive
same,Potency,[17],inactive
same,Potency,[5],inactive
same,Potency,[6],inactive
same,Potency,[7],inactive
same,Potency,[8],inactive
same,max response,[9],2.06%
same,Potency,[10],inactive
same,Potency,[11],inactive
same,Potency,[13],inactive
same,Potency,[14],inactive
same,outcome,[15],inactive
same,Potency,[16],inactive
Nc1ccc2c(c1)Cc1ccccc1-2,outcome,[2],inactive
same,Potency,[3],inactive
same,Potency,[18],inactive
same,"activity change, positive = activation",[19]; at 92.4 µM (top of the series),-8.59% (active)
same,Potency,[4],inactive
same,Potency,[5],inactive
same,Potency,[6],inactive
same,Potency,[8],inactive
same,Potency,[10],inactive
same,Potency,[11],inactive
same,Potency,[12],inactive
same,Potency,[13],inactive
same,Potency,[14],inactive
same,outcome,[15],inactive
same,Potency,[16],inactive
C[C@]12C=CC3=C4CCC(=O)C=C4CC[C@H]3[C@@H]1CC[C@@H]2O,outcome,[2],inactive
same,Potency,[3],89.2 µM (active) and 75.9 µM (active)
same,Potency,[4],inactive
same,Potency,[20],inactive
same,Potency,[17],inactive
same,Potency,[5],inactive
same,Potency,[6],inactive
same,Potency,[7],inactive
same,Potency,[10],inactive
same,Potency,[11],inactive
same,Potency,[12],inactive
same,Potency,[13],inactive
same,Potency,[14],inactive
same,outcome,[15],inactive
same,Potency,[16],inactive
